Drawing on PubChem BioAssay (NCATS), this text covers Potency for four molecules.

Assay [1] can be described thus: qHTS for Inhibitors of Plasmodium falciparum (CP250) proliferation (AID 504320; active = well fitted inhibition curve with a large enough effect). In outline: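 Parasite growth measured as SYBR Green DNA fluorescence (ex 485, em 535 nm) after overnight lysis following 72 h culture at 37 °C, 0.3% parasitemia, 2.5% hematocrit. Values normalized against DMSO and 0.29 uM artemisinin controls, with plate-stack correction.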
In assay [2] the target is Atrial natriuretic peptide receptor 1 (Homo sapiens) (UniProt P16066). The assay is described as follows: Natriuretic polypeptide receptor (hNpr1) antagonism - Pilot CMLD screen (AID 1347052).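 Also: HEK293 cells with hNpr1 stimulated by hNppA peptide at 0.1 nM; cGMP level read as GloSensor luciferase luminescence after agonist stimulation; series mostly up to about 9.2 µM.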
Chain of Atrial natriuretic peptide receptor 1 (Homo sapiens) (P16066 whole entry, looked up): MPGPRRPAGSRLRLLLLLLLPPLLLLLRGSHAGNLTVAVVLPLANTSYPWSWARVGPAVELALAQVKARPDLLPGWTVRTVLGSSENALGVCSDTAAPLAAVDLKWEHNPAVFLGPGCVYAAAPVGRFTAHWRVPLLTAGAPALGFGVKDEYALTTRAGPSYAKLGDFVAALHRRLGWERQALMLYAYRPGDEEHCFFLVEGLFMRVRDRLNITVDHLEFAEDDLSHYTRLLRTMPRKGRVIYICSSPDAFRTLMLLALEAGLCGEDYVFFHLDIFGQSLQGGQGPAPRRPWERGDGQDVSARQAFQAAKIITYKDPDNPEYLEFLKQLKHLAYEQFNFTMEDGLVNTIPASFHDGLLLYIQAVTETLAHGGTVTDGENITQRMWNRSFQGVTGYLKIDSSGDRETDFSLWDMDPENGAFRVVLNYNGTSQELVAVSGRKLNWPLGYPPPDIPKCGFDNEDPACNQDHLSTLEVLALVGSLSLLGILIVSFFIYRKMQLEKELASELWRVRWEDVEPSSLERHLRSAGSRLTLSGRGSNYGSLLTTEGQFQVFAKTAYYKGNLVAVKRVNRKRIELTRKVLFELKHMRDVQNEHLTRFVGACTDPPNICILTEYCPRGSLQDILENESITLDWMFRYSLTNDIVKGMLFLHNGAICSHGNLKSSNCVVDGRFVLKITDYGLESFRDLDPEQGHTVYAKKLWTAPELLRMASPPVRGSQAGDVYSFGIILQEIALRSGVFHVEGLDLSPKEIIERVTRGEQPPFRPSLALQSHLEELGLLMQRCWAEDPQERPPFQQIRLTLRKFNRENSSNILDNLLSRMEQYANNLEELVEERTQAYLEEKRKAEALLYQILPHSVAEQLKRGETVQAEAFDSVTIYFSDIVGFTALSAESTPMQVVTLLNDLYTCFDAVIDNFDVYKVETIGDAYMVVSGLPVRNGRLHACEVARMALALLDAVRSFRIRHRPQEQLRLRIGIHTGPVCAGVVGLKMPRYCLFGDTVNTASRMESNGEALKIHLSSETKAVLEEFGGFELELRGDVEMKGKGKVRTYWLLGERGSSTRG

Inconclusive results are not listed. Where a call stands in place of a potency, no number is given. Values without a mark were called inactive. Activity calls are given as the source filed them. Unless noted, calls follow the shape of the full dose curve.

For the molecule `C[C@@H]1C=CCC(=O)N[C@@H](c2cccc(Br)c2)[C@H](C)C=CCC(=O)N[C@@H]1c1cccc(Br)c1`, the Potency result in assay [1] and in assay [2] was “inactive” each time.

Regarding `CCCC[C@]12Cc3cc(C#N)ccc3[C@H](O1)c1c(cc(-c3ccccc3)oc1=O)O2`, the Potency entry in assay [1] and in assay [2] was “inactive” in each case.

Take `COc1cccc([C@H]2NC(=O)C[C@@H]3C[C@@H](C)[C@@H](c4cccc(OC)c4)N3C(=O)C=CC[C@@H]2C)c1`: the Potency entry in assay [1] and in assay [2] was “inactive” throughout.

`COC(=O)CC=C[C@@H](C)[C@H](NC(=O)OCC(Cl)(Cl)Cl)c1ccc(-c2ccccc2)cc1`: the Potency entry in assay [1] and in assay [2] was “inactive” each time.
